# In the library only some 7.5% were active in any assay of this set; here they are far more common.
# RORg inh = blocks mouse ROR gamma transcriptional activity | P51450 | Drosophila S2 Gal4-RORgamma UAS-luciferase reporter, 20 h | Potency, µM (highest dose often 53.6 µM), for the others: at the top dose activity change, negative = inhibition, usual class: inhibitors | 310,000 tested, 5.4% active | AID 2551; note: potency is the fitted concentration of half-maximal effect; nearly all actives have a fitted effect of over 60% in size
#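 Stable Schneider cell line, Gal4 DNA-binding domain fused to ROR gamma, UAS-luciferase. Cmpd 1 hr RT → CuSO4 700 uM final → 20 hr RT → luciferase reagent 10 min → luminescence.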
# B2AR arrestin = agonists driving beta-arrestin recruitment to human beta2-adrenergic receptor; beta-arrestin recruitment to beta2AR, cell-based reporter; 330,000 tested, 0.02% active; P07550; Potency, µM (series often up to 46.1 µM), for inactives: at the highest dose activation, usual class: activators;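 note: potency is the fitted concentration of half-maximal effect; 0% = DMSO controls and full agonism = EC100 isoproterenol or metaproterenol; nearly all actives have a fitted effect of over 65% in size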
# VP16 counter = Gal4-VP16 reporter inhibition counter-screen | 310,000 tested, 3.5% active | Potency, µM (doses to about 53.6 µM), for the others: at the highest dose activity, negative = inhibition, most hits filed as inhibitors | Drosophila S2 Gal4-VP16 UAS-luciferase, luminescence, 20 h;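 note: Gal4-VP16 expression switched on by copper sulfate through the metallothionein promoter; potency is the fitted concentration of half-maximal effect; nearly all actives have a fitted effect of over 50% in size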
# TSHR antag = human thyrotropin receptor antagonism. P16473. TSHR-expressing cells, TSH-stimulated cAMP HTRF, 2 h; hits give low values. activity change, negative = inhibition, % at 11.5 µM. 330,000 tested, 0.2% active. AID 504810;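 active = activity change below a set negative limit, meaning inhibition stronger than a set level, cut at about -70% in these data; inconclusive = activity change between two set negative limits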
# Target sequence (P16473 whole entry, looked up): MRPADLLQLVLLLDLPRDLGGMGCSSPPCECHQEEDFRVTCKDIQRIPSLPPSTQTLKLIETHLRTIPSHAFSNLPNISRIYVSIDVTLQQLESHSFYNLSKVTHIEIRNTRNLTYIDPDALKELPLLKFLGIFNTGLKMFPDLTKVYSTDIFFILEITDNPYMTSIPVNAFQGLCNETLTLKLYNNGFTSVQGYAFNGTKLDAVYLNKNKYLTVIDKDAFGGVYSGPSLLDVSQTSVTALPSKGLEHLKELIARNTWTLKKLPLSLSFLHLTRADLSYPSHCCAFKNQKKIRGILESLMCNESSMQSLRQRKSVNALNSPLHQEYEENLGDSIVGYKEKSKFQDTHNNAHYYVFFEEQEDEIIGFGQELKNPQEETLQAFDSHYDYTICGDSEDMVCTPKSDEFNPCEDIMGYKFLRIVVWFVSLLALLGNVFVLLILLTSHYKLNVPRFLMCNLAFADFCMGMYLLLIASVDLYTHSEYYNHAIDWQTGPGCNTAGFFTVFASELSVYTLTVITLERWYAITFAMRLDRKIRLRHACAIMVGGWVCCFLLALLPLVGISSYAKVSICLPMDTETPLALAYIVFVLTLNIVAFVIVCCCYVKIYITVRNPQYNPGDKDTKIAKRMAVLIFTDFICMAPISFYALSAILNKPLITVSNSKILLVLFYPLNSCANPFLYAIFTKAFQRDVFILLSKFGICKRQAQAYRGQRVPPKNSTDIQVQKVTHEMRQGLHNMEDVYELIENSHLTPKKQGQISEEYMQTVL
#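 Read-out is FRET at 665 nm (cryptate excitation 337 nm) from a cryptate-tagged anti-cAMP antibody, competed by cell cAMP against cAMP-d2. Compounds are tested on freshly harvested TSHR cells challenged with 4nM TSH (EC80) for 2 hours at 37 deg C.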
# ELG1 DNA repair = ELG1-dependent DNA repair inhibition; HEK293T ELG1-luciferase reporter, luminescence, 16 h; DNA damage induced by 5-fluorouridine; Potency, µM (titrated, usually from 46.1 µM), inactives show at the top dose activity change, negative = inhibition, hits mostly inhibitors; 330,000 tested, 2.3% active; note: potency is the fitted concentration of half-maximal effect; nearly all actives have a fitted effect of over 55% in size
#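 Cells (2,000 per well) received 5-fluorouridine plus test compound or DMSO and were incubated 16 hr at 37 °C, 5% CO2. Luciferase activity was read by luminescence 30 min after ONE-Glo addition; signal suppression marked inhibition of damage-induced ELG1 function.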
# Numbers without * were called inactive; ? = inconclusive; / = not tested or not shown; [ ] = dose if it differs, or a comment. Unless noted, calls come from the whole dose curve; as a rule, active = well fitted curve in the direction sought with a large enough effect; inconclusive = small, poorly fitted or top-dose-only effect, or another doubt; inactive = no such curve, though single readings can be large; an effect the other way counts as inactive or inconclusive. Unless noted, % is set by controls: 0 for no effect and ±100 for the full control effect.
SMILES,RORg inh,B2AR arrestin,VP16 counter,TSHR antag,ELG1 DNA repair
COCCCn1c(=NC(=O)c2ccncc2)c(C#N)cc2c(=O)n3cccc(C)c3nc21,?,-0.1%,3.8%,-8.0,-12.1%
Cc1ccc(Nc2nc(N)nc(CSc3nncn3C)n2)cc1,-84.4%,-0.3%,11.2µM*,39.0,?
COc1ccc(-c2cc(C(=O)Nc3ccccc3N3CCOCC3)c3ccccc3n2)cc1OC,24.9%,0.1%,-0.7%,11.6,11.6µM*
CC(=O)N1CCN(c2ccc(Oc3ccc([N+](=O)[O-])c(C(F)(F)F)c3)cc2)CC1,?,0.5%,7.08µM*,-27.7,-13.6%
COc1c(F)c(F)c(C(=O)Nc2ccc(-c3nc4ccccc4[nH]3)cc2)c(F)c1F,-31.7%,0.0%,?,-8.3,?
COC(=O)c1sccc1NC(=O)CC1C(=O)NCCN1C(=O)c1ccc(F)cc1 (centres undefined),-3.1%,0.4%,-3.2%,-5.8,-2.2%
CCC(CC)=NNC(=O)c1ccccc1OCc1ccc(F)cc1,-11.3%,-0.2%,0.6%,-3.6,3.4%
CC(=O)NCCNc1ncnc2ccc(-c3ccccc3C)cc12,3.2%,/,-8.6%,/,/
Cc1ccc(S(=O)(=O)N(C)C)cc1NC(=S)NC1CCCC(C)C1C (centres undefined),3.98µM*,4.4%,5.01µM*,-3.6,-23.2%
N#CCSc1nc2cc(C(=O)N3CCCC3)ccc2c(=O)n1Cc1ccccc1,?,1.8%,5.4%,15.6,?
Nc1nc(Nc2cccc3ccccc23)nc(C2CCCC2=O)n1 (centres undefined),-7.2%,-1.1%,-7.5%,-1.9,19.3%
Cc1cc(C)c(S(=O)(=O)Nc2cc(SCC(=O)O)c(O)c3ccccc23)cc1C,11.2µM*,6.9%,?,-14.2,-7.1%
Cc1ccc2nc(NC(=O)CSCC(=O)OCC(=O)c3ccc(Br)cc3)sc2c1,3.16µM*,-0.9%,3.16µM*,10.1,10.9%
CC(=O)N[C@@H](Cc1ccc(O)cc1)C(=O)O,-12.0%,/,-11.4%,/,/
COC(=O)c1ccc2nc(NC(=O)CSCC(=O)OCC(=O)c3ccccc3)sc2c1,-5.2%,-0.9%,-4.8%,-9.6,?
O=[N+]([O-])c1cccc(NC(=S)Nc2nc(-c3ccccc3Cl)cs2)c1,2µM*,0.7%,2.51µM*,?,?
CC(C)(CNC(=O)c1ccc([N+](=O)[O-])c(Cl)c1)CNC(=O)c1ccc([N+](=O)[O-])c(Cl)c1,?,-0.6%,5.01µM*,-33.7,?
Cc1nn(-c2cc(C)c3ccccc3n2)c2c1C1C(C2)C1(C)C (centres undefined),0.708µM*,-0.8%,17.8µM*,-9.7,28.7%
Cc1c(NC(=O)/C(C#N)=C/c2ccc(-c3cc(Cl)ccc3Cl)o2)c(=O)n(-c2ccccc2)n1C,6.8%[10 µM],-1.6%,2.9%,-23.2,18.4µM*
COc1cc(/C=N/NC(N)=O)ccc1OCC(=O)Nc1ccc(C)c(C)c1,-3.5%,0.1%,-18.9%,-2.8,-6.6%
Fc1ccc(NC(=S)N2CCOCC2)c(F)c1,0.0%,0.1%,-6.5%,14.5,-0.7%
CC(C)Cn1c(SC(C)C(=O)NCC2CCCO2)nc2ccc(Cl)cc2c1=O (centres undefined),/,-0.2%,/,10.8,-2.4%
CCCn1nnc(NC(=S)NC(=O)Cc2ccccc2)n1,0.251µM*,?,0.5%,34.7,18.1%
O=C(C1CCCN(S(=O)(=O)c2cccc3nsnc23)C1)N1CCCCCC1 (centres undefined),4.4%,-0.2%,-13.5%,-4.8,-21.0%
Cc1cccc(-c2n[nH]c(=S)n2Cc2ccccc2)c1,0.794µM*,-0.2%,0.562µM*,-15.0,-8.4%
SMILES,RORg inh,B2AR arrestin,VP16 counter,TSHR antag,ELG1 DNA repair
Cc1cc(NS(=O)(=O)c2ccc(NC(=O)Cc3ccc([N+](=O)[O-])cc3)cc2)nc(C)n1,/,-1.3%,/,2.3,5.4%
CN(C)S(=O)(=O)N1CCN(C(=O)c2ccc3c(c2)OCO3)CC1,-31.8%,-0.2%,5.8%,1.5,-3.1%
CCCCCOc1ccc(Br)cc1/C(C)=N/NC1=NCCN1,2.51µM*,-0.7%,?,-11.5,?
O=C(N/N=C/c1cccs1)c1ccc2ccccc2c1,3.98µM*,0.4%,5.62µM*,-4.6,?
O=C(/C=C/c1cccc([N+](=O)[O-])c1)N1CCN(c2ccccn2)CC1,-8.6%,0.4%,7.0%,2.8,-21.8%
O=C(Nc1ncccn1)c1cc(-c2cccc(Br)c2)nc2ccccc12,13.5%,-0.2%,-4.6%,-1.8,?
CC(CN)(NS(=O)(=O)c1ccccc1)c1ccccc1 (centres undefined),?,-0.9%,-6.9%,10.6,-7.5%
COc1ccccc1NC(=O)c1nn(C)cc1Br,17.2%,0.4%,-6.7%,1.1,3.2%
CCn1c(=O)c(C(=O)NNC(=O)c2ccc(Cl)cc2Cl)c(O)c2ccccc21,10µM*,-0.2%,?,16.9,-2.5%
CCN(Cc1nc(-c2ccccc2)no1)C(=O)c1ccco1,20.5%,-0.5%,-1.2%,-3.9,17.4%
C#CCNC(=O)C1=C[C@H](c2ccc(Br)cc2)[C@@H](CCCO)[C@H](OCC)O1,34.1%,-0.6%,-6.5%,-0.7,9.2%
Cc1ccc(NC(=S)NCCC(c2ccccc2)c2ccccc2)c(C)c1,3.55µM*,0.3%,-8.7%[0.365 µM],-3.7,-11.7%
CCc1nnc(N/N=C/c2cccs2)n1N,?,-0.9%,12.6µM*,4.4,-5.2%
O=C(NC(=S)N1CCCC1)c1ccc(Cl)cc1Cl,0.891µM*,2.6%,1.41µM*,4.1,1.0%
COCCN(Cc1ccccc1)C(=S)Nc1ccc(Cl)cc1,7.08µM*,-0.2%,-1.7%[10 µM],-17.3,?
O=C/C(=C\Nc1ccc(Cl)cn1)c1nc2cc(Cl)ccc2o1,?,/,-3.4%,/,/
Cc1cccc2sc(N)nc12,4.5%,/,6.4%,/,/
COc1ccc(-n2c(=S)[nH]c3cc(C(=O)Nc4ccccc4OC)ccc3c2=O)cc1,1.58µM*,-0.7%,?,15.3,11.7%
Cc1cccc(C)c1NC(=S)NCCSc1ccc(Cl)cc1,2.51µM*,-0.2%,?,3.6,?
CC(C)n1c(=S)[nH]c2ccccc2c1=O,?,10.5%,3.98µM*,23.2,-4.0%
COc1ccc(-c2nc(CSCC(=O)NCc3ccc4c(c3)OCO4)c(C)o2)cc1,12.6µM*,0.5%,12.6µM*,-8.0,?

# Compound activity from PubChem BioAssay.
